Most compounds without a hit are left out; they make up all but 11% or so of the library.
AMA1-RON2 inh: AMA1-RON2 (P. falciparum) interaction inhibition | AlphaScreen AMA1-biotinylated RON2 peptide binding | Potency, µM (top dose mostly 58.2 µM), without a hit: top-dose activity change, negative = inhibition, hits mostly inhibitors | 0.2% of 360,000 active | AID 720542;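 further: 0% = vehicle wells and -100% = peptide control; nearly all actives have a fitted effect of over 45% in size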
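AMA1 (3D7) with his tag at 25 nM final met compounds first, then biotinylated RON2 peptide at 25 nM; detection used donor plus acceptor beads, 10 µg/mL apiece, read by AlphaScreen after 30 min at room temperature.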
HCV inhibitor: blocks hepatitis C virus. Huh7.5.1 HCVcc-Cre infection, luciferase reporter, 44 h. Potency, µM (top dose mostly 41.8 µM), inactives show at the top dose activity change, negative = inhibition, usual class: inhibitors. 3.4% of 340,000 active. AID 651820
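Cells seeded at 1,000/well and cultured 4 h, then compounds added followed by HCVcc-Cre virus (~0.5 moi). After 44 h further culture, luciferase substrate was added, plates held 15 min at room temperature, and luminescence read for 15 sec.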
Pf growth 48h: inhibits P. falciparum growth in the first generation, 48 h; P. falciparum luciferase growth in erythrocytes, 48 h; Potency, µM (top dose mostly 28.7 µM), for inactives: top-dose activity change, negative = inhibition, most hits filed as inhibitors; 5.9% of 310,000 active
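Here the parasites carry a stable luciferase gene and grow inside erythrocytes in Albumax-based RPMI medium with compound for one erythrocytic cycle. Activity is scored as loss of luminescent signal.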
Pf growth 96h: P. falciparum growth inhibition at 96 hours; P. falciparum luciferase reporter growth, 96 h; Potency, µM (doses to about 28.7 µM), for inactives: at the highest dose activity change, negative = inhibition, most hits filed as inhibitors; 6.9% of 320,000 active; AID 504834
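P. falciparum expressing integrated firefly luciferase, in erythrocytes at 2% hematocrit, 0.05% parasitemia, incubated with compounds 96 h at 37 C, 5% CO2. Growth inhibition read as loss of luminescence; two-generation exposure targets delayed-death apicoplast inhibitors.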
AmpC inh detg: AmpC beta-lactamase inhibition with detergent present | AmpC hydrolysis of nitrocefin, absorbance 480 nm, 0.01% Triton | AID 485294 | Potency, µM (titrated, usually from 114 µM), without a hit: at the highest dose activity change, negative = inhibition, most hits filed as inhibitors | 0.041% of 370,000 active;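 further: 0% = no-compound wells and -100% = no-enzyme wells; nearly all actives have a fitted effect of over 25% in size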
Target sequence (P00811 whole entry, looked up): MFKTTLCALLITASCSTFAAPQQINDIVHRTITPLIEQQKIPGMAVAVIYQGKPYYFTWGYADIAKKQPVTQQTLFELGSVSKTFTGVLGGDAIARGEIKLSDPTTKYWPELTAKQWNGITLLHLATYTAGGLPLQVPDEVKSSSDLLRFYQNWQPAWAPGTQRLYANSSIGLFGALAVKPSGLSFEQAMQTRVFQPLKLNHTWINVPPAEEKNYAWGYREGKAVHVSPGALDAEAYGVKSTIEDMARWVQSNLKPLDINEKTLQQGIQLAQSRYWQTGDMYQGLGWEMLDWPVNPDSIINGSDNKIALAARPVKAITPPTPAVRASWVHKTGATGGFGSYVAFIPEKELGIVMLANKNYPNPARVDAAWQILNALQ
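AmpC (5.3 nM in the dispensed reagent) in 20 mM phosphate pH 7.0 with 0.01% (detergent screen) or 0.0001% Triton X-100 was preincubated with compounds for 15 min at room temperature. Nitrocefin was then added from an 800 uM solution, and hydrolysis was followed at 480 nm.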
AmpC no deterg: inhibitors of E. coli AmpC beta-lactamase without detergent | 0.52% of 330,000 active | Potency, µM (series often up to 57.1 µM), for inactives: at the top dose activity change, negative = inhibition, most hits filed as inhibitors | P00811 | AmpC nitrocefin hydrolysis, absorbance 480 nm, 0.0001% Triton;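 further: plate controls were no compound for no effect and no enzyme for full effect; nearly all actives have a fitted effect of over 20% in size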
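20 mM phosphate pH 7.0 + 0.01% (detergent screen) or 0.0001% Triton X-100; 5.3 nM AmpC reagent; cpd preinc 15 min RT; nitrocefin (800 uM stock) to start; A480 q20 s × 4 min; Activity was normalised to no-enzyme and no-compound control wells.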
Numbers without * were called inactive; ? = inconclusive; nt = no result given; ! = not confirmed by another sample. The call rests on the fitted dose curve; in most records, active means well fitted curve in the direction sought with a large enough effect; inconclusive means small, poorly fitted or top-dose-only effect, or another doubt; inactive means no such curve, though single readings can be large; an effect the other way counts as inactive or inconclusive. Unless noted, on the % scale 0 is the no-effect control and ±100 the full control effect; potency means the concentration at half of the fitted maximal effect.

SMILES	AMA1-RON2 inh	HCV inhibitor	Pf growth 48h	Pf growth 96h	AmpC inh detg	AmpC no deterg
O=C(C=Cc1ccccc1)c1c[nH]c2ccccc2c1=O	16%	11µM*	nt	nt	nt	nt
CCOC(=O)c1cc(-c2ccccc2)sc1NC(=O)CC	11%	?	5.2µM*	2.3µM*	5%	-17%
CCCCn1c(N)c(N(CC(C)C)C(=O)c2ccc(S(=O)(=O)N(CC)c3ccccc3)cc2)c(=O)[nH]c1=O	-8%	-9%	12µM*	?	-14%	-20%
CCn1c(SCC(=O)NCCc2ccccc2)nc2sc3c(c2c1=O)CCN(C)C3	-16%	?	1.7µM*	0.37µM*	3%	31%
CCCCNC(=S)N(C)/N=C/c1ccc(OCC(=O)Nc2c(C)cc(C)cc2C)c(OC)c1	0%	?	?	?	-8%	16%
CC(CCC(=O)NN)C1CCC2C3CCC4CC(O)CCC4(C)C3CCC12C (stereo not drawn)	9%	12%	nt	nt	nt	nt
Cc1ccc2c(c1)-c1nc(-c3ccc4c(c3)NC(=O)CO4)cc(-c3ccc(Cl)cc3)c1CO2	nt	nt	nt	nt	-1%	nt
COC(=O)c1ccc2c(=O)n(CCCCCC(=O)N3CCN(c4cc(C)ccc4C)CC3)c(=O)[nH]c2c1	nt	nt	nt	nt	9%	nt
NS(=O)(=O)c1ccc(CCNC(=O)CSc2nc3ccsc3c(=O)n2CCCCCC(=O)O)cc1	11%	?	6%	-19%	-4%	-17%
COc1ccc(OC)c(/C=C/C(=O)N2C(=O)c3cccc(N)c3C2=O)c1	3%	?	9%	46%	-2%	32µM*
Cc1ccc(N2C(=O)c3ccccc3C2Nc2ccccc2)nc1 (stereo not drawn)	0%	-19%	nt	10µM*	?	-3%
O=C(CCNS(=O)(=O)c1ccc(Br)s1)NC1CCCC1	5%	nt	?	10µM*	?	-20%
O=C(COC(=O)C1=Cc2ccccc2OC1)NCc1ccccc1	3%	7%	0%	?	-14%	30%
O=C(NC1CC(=O)N(c2cccc(F)c2)C1)C1CC1 (stereo not drawn)	nt	nt	nt	nt	1%	nt
Cc1ccccc1-n1ncc2c1CC(C)(C)CC2NC(=O)c1ccncc1 (stereo not drawn)	7%	19%	-14%	16%	-2%	39%
COc1ccc(CNC(=O)c2ccc3nc(C(C)C)oc3c2)cc1OC	nt	nt	nt	nt	4%	nt
C/C=C(\C)C(=O)NCCN1C2=NC[C@H](Cc3ccc(O)cc3)N2C[C@H]1Cc1ccc(O)cc1	-9%	1%	?	?	5%	-13%
Clc1ccc(Cn2ccc(-c3ccc4c(c3)OCO4)n2)cc1Cl	24%	25µM*	7%	123%	-14%	-24%
N=C(N)c1ccc(OCCCCCOc2ccc(C(=N)N)cc2)cc1	-9%	2.2µM*!	0.26µM*	0.037µM*	-4%	8%
COc1ccc(S(=O)(=O)N2CCN(CC(=O)c3ccc(O)c(O)c3)CC2)cc1	62%	-17%	-3%	15µM*	1%	-26%
NC(=O)c1c(NC(=O)CS(=O)(=O)c2ccc(Cl)cc2)sc2c1CCCC2	nt	nt	nt	nt	-6%	nt
Cc1ccccc1OCC(=O)Nc1cc(S(=O)(=O)N2CCCCC2)ccc1N1CCN(C)CC1	?	11µM*	4%	?	1%	179%
COCCn1nnnc1CN(Cc1ccco1)Cc1cc2cc3c(cc2[nH]c1=O)OCO3	14%	11%	6%	-11%	-5%	-4%
COc1cccc(C(NC(C)=O)c2ccc3cccnc3c2O)c1 (stereo not drawn)	-81%	4.5µM*	?	30%	-9%	-17%
CCSc1nnc(NC(=O)CSc2nc3c(c(=O)n2C)SC(C)C3)s1 (stereo not drawn)	13%	?	12µM*	0%	1%	-25%
OC(COC(c1ccccc1)c1ccccc1)CN1CCc2ccccc2C1 (stereo not drawn)	-19%	?	?	?	-4%	-1%

Screening results as filed in PubChem BioAssay.
